ANO1 activ – activators or potentiators of mouse TMEM16A chloride channel | Q8BHY3 | HEK293 TMEM16A/YFP-H148Q/I152L, iodide quench fluorescence; stronger effect = lower value | B-score at 10 µM | 0.3% of 340,000 active;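 active means fluorescence-ratio B-score plate-corrected deviation score at least 3 library SD below zero, with starting fluorescence score within 5 deviations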;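 further: channel opened by trigger with iodide after compound preincubation; score built on the fluorescence ratio of max minus min over baseline; more negative score means more quench and so TMEM16A activation or potentiation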
TMEM16A inh – mouse TMEM16A channel inhibition, primary screen; Q8BHY3; HEK293 TMEM16A/YFP iodide influx fluorescence, ionomycin; normalized B-score (activity score, 25-100; higher = stronger inhibition) at 10 µM; 1.2% of 310,000 active; AID 588511;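 active means ratio plate-corrected score three or more library SD toward inhibition, starting fluorescence score within five deviations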;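 further: score derived from kinetic fluorescence span divided by baseline fluorescence per well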
CHT block – human CHT choline transport inhibition | Q9GZV3 | CHT-expressing cells, membrane potential dye, choline response; stronger effect = lower value | B-score at 10 µM | 0.86% of 310,000 active | AID 488975;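 active means B-score over 3 SD under the library average, and starting fluorescence ratio not unusually high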;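 further: choline stimulus applied at its EC90 after an EC20 pre-addition; B-score computed on integrated fluorescence ratio after choline addition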
CHT PAM – allosteric activators of human choline transporter CHT. Q9GZV3. CHT-expressing cells, membrane potential dye, choline EC20; stronger effect = higher value; LV-AA mutant CHT in HEK293 cells. B-score at 10 µM. 0.49% of 310,000 active;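 active means initial fluorescence not abnormally high and integrated response B-score, plate-corrected, over 3 SD above library mean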
CHT block conf – human CHT inhibition, confirmatory screen; shares compounds with CHT block; CHT-expressing cells, choline membrane potential dye; LV-to-AA substituted CHT, HEK293 cells; CHT activity remaining % of control (stronger effect = lower value), % at 10 µM; 70% of 2,400 active;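 active means choline transporter activity left, mean of duplicates at 10 µM, below buffer-only control mean minus 3 SD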;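 further: depolarization triggered by choline at its EC90 following an EC20 pre-addition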
HEK293 MPD ctr – CHT inhibitor counter-screen hit in parental HEK293 cells. shares compounds with CHT block. membrane potential dye, choline response; active = decrease or increase beyond buffer ±3SD. membrane potential ratio readout (active if shifted either direction beyond buffer ±3SD; no single direction) at 10 µM. 4% of 2,400 active. AID 493222;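 further: parental cells lack the transporter so any hit is non-specific; ratio is peak minus trough fluorescence over baseline after EC90 choline challenge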
CHT act confirm – confirmation of human choline transporter (CHT) activators; shares compounds with CHT PAM; CHT-expressing cells, membrane potential dye fluorescence (FDSS); % of choline EC20–EC90 response window; HEK293 expressing CHT LV-AA mutant; choline added at its EC20; activation, % at 10 µM; 91% of 2,500 active; AID 504833;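 active means primary screen active, with duplicate mean activation above negative control mean plus 3 SD, cut at about 11% in these data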
HEK293 MP dye – activity in parental HEK293 cells lacking CHT; membrane potential dye fluorescence (FDSS); measured after EC20 choline addition; shares compounds with CHT PAM; AID 623908; 62% of 2,500 active; ratio readout change at 10 µM, hits read low;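 active means duplicate-averaged ratio beyond 3 SD from buffer wells, up or down, though filed actives are nearly all decreases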
TMEM16A reconf – re-confirmation of mouse TMEM16A chloride channel inhibitors; AID 652189; inhibition, % at 10 µM; shares compounds with TMEM16A inh; HEK293 TMEM16A/YFP-H148Q, iodide quench fluorescence; ionomycin added to raise cell calcium; 39% of 2,300 active;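 active means mean duplicate percent inhibition, scaled so buffer wells are 0 and the reference blocker 100, over three buffer SD above buffer mean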
HEK293 Ca mobil – alters calcium mobilization in TMEM16A HEK293 cells, counter-screen; AID 652231; calcium response (% of ionomycin), % at 10 µM; TMEM16A/YFP HEK293, Fluo4 calcium mobilization; 2% of 2,300 active; shares compounds with TMEM16A inh;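 active means duplicate-averaged calcium signal over 20% of the ionomycin maximum, relative to buffer baseline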;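 further: each well's signal is peak minus trough fluorescence divided by its pre-addition baseline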
YFP-HEK293 quench – counter-screen for TMEM16A inhibitors: effect in parental YFP-HEK293 cells | shares compounds with TMEM16A inh | iodide YFP quench, ionomycin | YFP ratio F(max-min)/F0 at 10 µM | 2,300 tested, under 10 active;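 active means yellow fluorescent protein signal ratio exceeding the buffer control mean by over 5 SD of those controls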;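 further: ratio is mean of duplicate wells from kinetic YFP trace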
ClC-1 inh – selectivity of TMEM16A inhibitors: inhibition of rat ClC-1 chloride channel; AID 652236; CHO ClC-1-YFP, iodide influx fluorescence quench; iodide control reads 0, buffer control 100; 2,300 tested, under 10 active; shares compounds with TMEM16A inh; ratio percent, % at 10 µM;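 active means duplicate-mean ratio percent above the mean of iodide-only control wells, which defines zero, plus 5 of their SD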;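 further: higher percent means stronger block of ClC-1 iodide influx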
Large screens that a line does not name were inactive (follow-up assays come after a bar, where shown). Compounds with a hit are over-represented: about 2.3% of the library has one in this group of screens.

CC(C)(C)C(=O)N1Cc2ccccc2-n2nncc2C1	none (no result: TMEM16A inh, CHT block, CHT PAM)
Cc1ccc(C)c(OCc2cc(C(=O)N3C[C@H]4C[C@@H](C3)c3cccc(=O)n3C4)no2)c1	none
CN1CCN(c2ccc([N+](=O)[O-])c(NCc3ccco3)c2)CC1	none
COc1ccc2c3c([nH]c2c1)C(C)=NCC3	none | CHT act confirm 33 | HEK293 MP dye -43
Cc1cccc(NP(=O)(Oc2ccccc2F)Oc2ccccc2F)c1	none | CHT act confirm 23 | HEK293 MP dye inactive
Nc1c(C(=O)OC2CCCCC2)c2nc3ccccc3nc2n1CC1CCCO1 (stereo unspecified)	TMEM16A inh 100, CHT block -8.6 | CHT block conf 51% | HEK293 MPD ctr inactive | TMEM16A reconf inactive | HEK293 Ca mobil inactive | YFP-HEK293 quench inactive | ClC-1 inh inactive
OC(Cn1c2ccccc2c2ccccc21)C[n+]1cccc2ccccc21 (stereo unspecified)	none | CHT act confirm 39 | HEK293 MP dye -38
C[n+]1ccc(-c2cc[n+](C)cc2)cc1	CHT PAM 11 | CHT act confirm 85 | HEK293 MP dye -100
O=[N+]([O-])c1ccc2nc(N3CCNCC3)ccc2c1	CHT PAM 11 (no result: ANO1 activ) | CHT act confirm 37 | HEK293 MP dye -51
CC1=NCCc2c1[nH]c1cc(O)ccc21	none
Cc1nc2ccc(Cl)cc2c(=O)n1-c1ccc([N+](=O)[O-])cc1	none
O=C1CCN(C(=O)Cc2ccccc2[N+](=O)[O-])CC1	none
Cn1c(O)c(/C=N/c2ncccn2)c(=O)n(C)c1=O	none | CHT act confirm 38 | HEK293 MP dye -36
CN(C)c1ccc(/C=C/C=C/c2sc3ccccc3[n+]2C)cc1	none
CN(C)c1cc[n+](CC(O)C[n+]2ccc(N(C)C)cc2)cc1	CHT PAM 7.7 | CHT act confirm 35 | HEK293 MP dye -71
Cc1cc(N2CCN(C)CC2)nc2ccccc12	CHT PAM 7 | CHT act confirm 49 | HEK293 MP dye -51
COc1cc2c(cc1OC)-c1c3c(cc4c1[C@@H](C2)N(C)CC4)OCO3	none | CHT act confirm 42 | HEK293 MP dye -48
CN(C)c1nc(-c2ccccc2)[n+](C)s1	none | CHT act confirm 26 | HEK293 MP dye -49
C[n+]1c(-c2ccccc2)sc2ccccc21	none | CHT act confirm 52 | HEK293 MP dye -42
CCC(=NCCc1c[nH]c2ccccc12)c1c(O)n(C)c(=O)n(C)c1=O	TMEM16A inh 100, CHT block -5.7 | CHT block conf inactive | HEK293 MPD ctr inactive | TMEM16A reconf 19% | HEK293 Ca mobil inactive | YFP-HEK293 quench inactive | ClC-1 inh inactive
O=C(N[C@H]1CP(=O)(Oc2ccccc2)O[C@H](COCc2ccccc2)[C@H]1O)C(Cl)(Cl)Cl (stereo partly specified)	none
CCN1CCN(c2ccc(N)c(C)c2)CC1	none
CC[n+]1c(/C=C/N(C)c2ccccc2)sc2ccc(Cl)cc21	none | CHT act confirm 15 | HEK293 MP dye -39
C[n+]1ccc(-c2ccccc2)c2ccccc21	CHT PAM 8.6 | CHT act confirm 85 | HEK293 MP dye -70
COc1ccc(/C=C2/C(=O)NC(=S)N(C3CC3)C2=O)cc1CN1C(=O)c2ccccc2C1=O	none
Fc1ccc(C[n+]2c(-c3ccccc3)cc(-c3ccccc3)cc2-c2ccccc2)cc1	CHT PAM 8.2 (no result: ANO1 activ) | CHT act confirm 32 | HEK293 MP dye inactive
CC1CN(c2cc([N+](=O)[O-])ccc2Cl)CC(C)N1 (stereo unspecified)	none
CCC[N+]12CCC(CC1)C(=C(c1ccccc1)c1ccccc1)C2	CHT PAM 6.5 | CHT act confirm 16 | HEK293 MP dye inactive
CCCC[N+]12CCC(CC1)C(=C(c1ccccc1)c1ccccc1)C2	CHT PAM 9.4 | CHT act confirm 61 | HEK293 MP dye inactive
O=C(Nc1ccccc1)c1cc([N+](=O)[O-])ccc1N1CCNCC1	none
Nc1c(C(=O)NCc2ccco2)c2nc3ccccc3nc2n1CCN1CCOCC1	CHT PAM 6.4 | CHT act confirm 20 | HEK293 MP dye -21
Cc1cccc(-c2nc3ccccc3c(=O)n2-n2cccc2)c1	none
CC(C)OC(=O)c1c(N)n(CC2CCCO2)c2nc3ccccc3nc12 (stereo unspecified)	none
Cc1cc(C)c2c(ccc3cccc[n+]32)c1	CHT PAM 6.3 | CHT act confirm 72 | HEK293 MP dye -55
CSc1nc(N2CCN(C)CC2)c2ccccc2n1	CHT PAM 6.3 | CHT act confirm 47 | HEK293 MP dye -68
CCCCCCC[n+]1ccc(-c2cc[n+](CCCCCCC)cc2)cc1	none
CN1CCN(c2ccc([N+](=O)[O-])c(SCCO)c2)CC1	CHT PAM 6.8 | CHT act confirm 37 | HEK293 MP dye -65
COC1C(C)OC(OC2CC(C)(O)Cc3cc4c(c(O)c32)C(=O)c2c(O)cc3c(c2C4=O)OC2OC3(C)C(O)C(N(C)C)C2O)C(OC)C1(C)OC (stereo unspecified)	none (no result: TMEM16A inh, CHT block, CHT PAM)
COc1cc2c(cc1O)C[C@H]1NCCc3cc4c(c-2c31)OCO4	none
CCOC(=O)C1(c2ccccc2)Oc2ccccc2C(c2ccc(OC)cc2)=C1C(=O)OC (stereo unspecified)	none (no result: TMEM16A inh, CHT block, CHT PAM)
CN1CCN(c2ccc([N+](=O)[O-])c(N)c2)CC1	none
